For 36 sequences, sensor-assay potency score (higher = more potent) results are on record in the OligoGym collection.
Further: reference of the scale not given here.

The first experiment addresses AGAP3. Briefly: pooled miR-30 sensor sort-seq; sequence = guide strand. Particulars: shRNA.
With TTGTACACCGTCTGGAAACTGA, the sensor-assay potency score (higher = more potent) was -0.718.
The same measure, in the same setting: with TTAAGCTCCGGTACGGAGCGGC the figure was -0.14; with TCTGCTGTCGTCGATAACCCGG, -1.3.
Consider TACACAAACATAAATATTCCAA, for which the sensor-assay potency score (higher = more potent) is -0.597.
Same read-out and setting: as for TTCATCTCGGATCAGCAGCAGG, the figure is -1.26; as for TGGAACTGAGTACCTCAGCTGG, -1.58; as for ATACTTCTTCTTCCACTCCTTG, -0.733.
Still for that read-out and setting: as for TCGCAGTCGATACAAAAGCTGT, the figure is -1.8; as for TACCAGATGAGCAGCTGCGTGA, -0.56.
Sequence TTCCCTGGCACTTTCACCGTTG had a sensor-assay potency score (higher = more potent) of -0.316.
Still for that read-out and setting: with TACTTCTTCTTCCACTCCTTGT the figure was -0.51.
Same read-out and setting: as for ATTGGGTGCATCGCAGTCGATA, the figure is -1.38.

In a further experiment the target is AGBL5. The description is as above. Particulars: shRNA.
In turn, TTTCAGCACAGTCTGGTCGGGT registered a sensor-assay potency score (higher = more potent) of -0.447.
Consider TTCCGTTTCAGCACAGTCTGGT, for which the sensor-assay potency score (higher = more potent) came out at 0.615.
As to TTGTAGATTGCAACACGGCCGC, the sensor-assay potency score (higher = more potent) was -0.607.
As to TTTGGAAGCATGTCCATGCAGG, the sensor-assay potency score (higher = more potent) was -0.608.
Sequence TTGTAGTTGCATTCAAGTGTGT gave a sensor-assay potency score (higher = more potent) of 0.25.
Regarding ATCTACACGAAGTCCATCCAGA, the sensor-assay potency score (higher = more potent) was -1.07.
TAGATTAGTAAGGCTGCTGTGC had a sensor-assay potency score (higher = more potent) of -0.537.
On the same count and under the same terms, as for TTGAAGACAAAGCTAGATGGAG, the figure is -0.419; as for TTTAGGGACAAAACAAACCTCA, -0.454.
TTCTTCTCTGAGAAATTGCAGC yielded a sensor-assay potency score (higher = more potent) of -0.823.
With TTGCATTCAAGTGTGTAGCTGT, the sensor-assay potency score (higher = more potent) was 0.765.
With AATAGTTCCACAGTGTATCTGG, the sensor-assay potency score (higher = more potent) stood at 0.759.

The target of the next experiment is AGPAT6. The experiment is described as above. Particulars: shRNA.
Sequence TTGATCTCTTCTTCTAGTGAAG showed a sensor-assay potency score (higher = more potent) of -1.1.
As for TTCATCTGCCTCTCTAGTCATG, the sensor-assay potency score (higher = more potent) is -1.09.
With AAGATGATCACATCGATCGGTG, the sensor-assay potency score (higher = more potent) was -0.372.
For the sequence TCTTCTTCTAGTGAAGTGGGAT, the sensor-assay potency score (higher = more potent) was -0.236.
Consider TTCTAGTGAAGTGGGATCCTTT, for which the sensor-assay potency score (higher = more potent) was -0.0261.
For the sequence TTTTTGAACATCATCACCGATG, the sensor-assay potency score (higher = more potent) was -0.209.
TACTACTACCACTTCGACGAAT displayed a sensor-assay potency score (higher = more potent) of -0.506.
In turn, ATACTTGATAGCAACAGGGTAA returned a sensor-assay potency score (higher = more potent) of -0.725.
In the case of TTGAACATCATCACCGATGTAT, the sensor-assay potency score (higher = more potent) was found to be 0.749.
On the same count and under the same terms, with TCTCTTTGATCTCTTCTTCTAG the figure was -0.219; with TATTGATGCAGGTTCCTTCTGG, -0.00526; with TAAGTGAACATGTTTACTCATG, -1.14.
